This excerpt belongs to a sample that is enriched for hits.
AMA1 RON2 block – disrupts binding of P. falciparum AMA1 to RON2; 360,000 compounds, 0.2% hits; AlphaScreen AMA1-biotinylated RON2 peptide binding; Potency, µM (titrated, usually from 58.2 µM), most hits filed as inhibitors; active = well fitted inhibition curve with a large enough effect; inconclusive = small, poorly fitted or top-dose-only effect; inactive = no such curve, though single readings can be large or run the other way; also: nearly all actives have a fitted effect of over 45% in size
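AMA1 (3D7) with his tag at 25 nM final met compounds first, then biotinylated RON2 peptide at 25 nM; detection used donor plus acceptor beads, 10 µg/mL apiece, read by AlphaScreen after 30 min at room temperature.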
Marburg entry inh – Marburg virus entry inhibition | Marburg virus pseudotyped entry inhibition, cell reporter | Potency, µM (highest dose often 37.8 µM), actives largely listed as inhibitors | 300,000 compounds, 1.8% hits | AID 540276; calls by dose curve; tested in HEK293 cells
CHX counter – affects cycloheximide protein synthesis inhibition readout, counter-screen. 300,000 compounds, 12% hits. cell reporter, cycloheximide protein synthesis inhibition counterscreen. AID 2314. max response, %; in the data active = max response mostly above about 13%, no sharp cut-off; inactive = mostly below about 14%; also: read at 38.3 µM for the half of the compounds with a filed dose
Shiga toxin inh – inhibitors of Shiga toxin in Vero cells; AID 2315; Vero cells, Shiga toxin protein synthesis inhibition reporter; 290,000 compounds, 9.2% hits; inhibition, % at 38.7 µM; in the data active = inhibition mostly above about 28%, no sharp cut-off; inactive = mostly below about 43%
Lassa entry inh – Lassa virus entry inhibition; Potency, µM (top dose mostly 37.9 µM), usual class: inhibitors; Lassa virus pseudotype entry inhibition, cell reporter; 300,000 compounds, 1.2% hits; calls by dose curve; tested in HEK293 cells; also: nearly all actives have a fitted effect of over 50% in size
Numbers stand for hits; ! = not confirmed by another sample; [ ] = another dose, or the depositor's remark.

Results for CCOC(=O)c1c(NC(=O)CCN2CCOCC2)sc(C)c1-c1ccccc1 ?
AMA1 RON2 block: inconclusive; Marburg entry inh: inconclusive; CHX counter: inactive; Shiga toxin inh: inactive; Lassa entry inh: 3.2µM

How did COc1ccc(C2C(CC(=O)O)=C(O)C(=O)N2c2ccccc2)cc1 (centres undefined) do in these assays?
AMA1 RON2 block: inactive; Marburg entry inh: inactive; CHX counter: 28; Shiga toxin inh: 38; Lassa entry inh: inactive

How did CC(NC(=O)CN1C(=O)NC2(CCCCCC2)C1=O)c1ccccc1Cl (centres undefined) do in these assays?
AMA1 RON2 block: inactive

Results for COc1cc(C)ccc1OCCON1C(=O)CCC1=O ?
AMA1 RON2 block: inactive; Marburg entry inh: inactive; CHX counter: 31.6; Shiga toxin inh: inactive; Lassa entry inh: inactive

How did COc1nc(Nc2ccc(C(C)C)cc2)nc(OC)n1 do in these assays?
AMA1 RON2 block: inactive; Marburg entry inh: inactive; CHX counter: 41; Shiga toxin inh: 48; Lassa entry inh: inconclusive

How did CCC(CC)C(=O)Nc1nc(-c2ccc3c(c2)CCN3C(=O)C2CC2)c(C)s1 do in these assays?
AMA1 RON2 block: inactive; Marburg entry inh: inconclusive; CHX counter: inactive; Shiga toxin inh: inactive; Lassa entry inh: 11µM

What do the screens show for `Cc1cc(C(=O)CSc2ccc(F)cc2)cc(C)c1OC(=S)N(C)C`?
AMA1 RON2 block: inactive; Marburg entry inh: inconclusive; CHX counter: 58; Shiga toxin inh: 146; Lassa entry inh: inconclusive

What do the screens show for `O=C1NC(=O)C(=Cc2ccccc2OCCOc2ccc([N+](=O)[O-])cc2)C(=O)N1`?
AMA1 RON2 block: inactive; Marburg entry inh: inconclusive; CHX counter: inactive; Shiga toxin inh: inactive; Lassa entry inh: inconclusive

How did CC(C)(C)c1ccc(C(=O)NCc2cccnc2)cc1 do in these assays?
AMA1 RON2 block: inactive; Marburg entry inh: inactive; CHX counter: inactive; Shiga toxin inh: inactive; Lassa entry inh: inconclusive

Results for CC(=O)c1cc2c(cc1NC(=O)c1cnn(-c3ccc(C)cc3)c1-n1cccc1)OCO2 ?
Lassa entry inh: inactive

How did CCN(CC)CCCNC(=O)c1cc(-c2ccccc2)c(N2CCCCC2)s1 do in these assays?
AMA1 RON2 block: inactive; Marburg entry inh: inconclusive; CHX counter: inactive; Shiga toxin inh: inactive; Lassa entry inh: 16µM

Results for COc1ccc(-c2cc3nnc(-c4ccccc4)nc3s2)cc1 ?
AMA1 RON2 block: inactive; Marburg entry inh: inconclusive; CHX counter: 50; Shiga toxin inh: active; Lassa entry inh: inactive

How did CCC(=O)Oc1ccc(/C=C(\C#N)c2nc3ccccc3[nH]2)cc1OC do in these assays?
Lassa entry inh: inactive

What do the screens show for `Nc1ccc2nc(SCc3cccc(F)c3)sc2c1`?
AMA1 RON2 block: inactive; Marburg entry inh: inconclusive; CHX counter: 42; Shiga toxin inh: 152; Lassa entry inh: inconclusive

How did CCNC(=O)NC(=O)C(C)Oc1ccc(Br)cc1Br (centres undefined) do in these assays?
AMA1 RON2 block: inactive; Marburg entry inh: inconclusive; CHX counter: 64; Shiga toxin inh: 98; Lassa entry inh: inactive

Results for COc1ccc(C(C)(O)c2nc(-c3ccc4ccccc4c3)cs2)cc1 (centres undefined) ?
AMA1 RON2 block: inactive

What do the screens show for `O=C(CSC1CN(C(c2ccccc2)c2ccccc2)C1)N/N=C/c1ccccc1`?
AMA1 RON2 block: inconclusive; Marburg entry inh: inconclusive; CHX counter: inactive; Shiga toxin inh: inactive; Lassa entry inh: inactive

How did Cn1c(N)c(C(=O)COC(=O)CC2CC3CCC2C3)c(=O)n(C)c1=O (centres undefined) do in these assays?
AMA1 RON2 block: inactive; Marburg entry inh: inconclusive; CHX counter: inactive; Shiga toxin inh: inactive; Lassa entry inh: inactive

How did O=C(Nc1ccc(Cl)cc1)c1ccc(S(=O)(=O)N2CCOCC2)cc1 do in these assays?
AMA1 RON2 block: inactive; Marburg entry inh: inconclusive; CHX counter: inactive; Shiga toxin inh: inactive; Lassa entry inh: inactive

How did COc1ccc(CCNC(=O)CCc2c(C)c3cc4c(C)coc4c(C)c3oc2=O)cc1OC do in these assays?
Marburg entry inh: inactive; Lassa entry inh: inconclusive

What do the screens show for `Cc1ccc(NC(=O)CCc2nc3ccccc3c(=O)[nH]2)cc1S(=O)(=O)N1CCOCC1`?
AMA1 RON2 block: inactive; Marburg entry inh: inactive; Lassa entry inh: inactive

How did CCOc1ccccc1-c1nnc2n1N=C(c1cc(OC)cc(OC)c1)CS2 do in these assays?
CHX counter: inactive; Shiga toxin inh: inactive

How did C/C(CC(=O)NCc1ccco1)=N\NC(=O)COc1ccc(C)cc1 do in these assays?
AMA1 RON2 block: inactive; Marburg entry inh: inconclusive; CHX counter: inactive; Shiga toxin inh: inactive; Lassa entry inh: inconclusive

What do the screens show for `CCCCOc1ccc(C(=O)NCC2(c3ccc(OC)cc3)CCOCC2)cc1`?
AMA1 RON2 block: inactive; Marburg entry inh: inconclusive; CHX counter: inactive; Shiga toxin inh: inactive; Lassa entry inh: 2.8µM

What do the screens show for `COc1cccc2c(=O)c3ccccc3oc12`?
AMA1 RON2 block: inactive; CHX counter: 55!; Shiga toxin inh: 67

What do the screens show for `COc1cc(OC)c(OC)cc1CN1CCc2nc(Nc3ccc4c(c3)OCCO4)ncc2C1`?
Lassa entry inh: inactive

How did O=C(Nc1cccc(F)c1)c1cccnc1 do in these assays?
AMA1 RON2 block: inactive; CHX counter: inactive; Shiga toxin inh: inactive

How did CC1CCN(C(=O)c2cc(-c3ccccc3O)on2)CC1 do in these assays?
AMA1 RON2 block: inactive; CHX counter: 39; Shiga toxin inh: 85

How did COc1cc(/C=N/N2CCOCC2)ccc1OCc1ccc(Cl)cc1 do in these assays?
AMA1 RON2 block: inconclusive; Marburg entry inh: inactive; CHX counter: 37; Shiga toxin inh: 82; Lassa entry inh: inactive

How did Cc1cc(C(=O)NNC(=S)NCC(C)C)cs1 do in these assays?
AMA1 RON2 block: inactive; Marburg entry inh: inactive; CHX counter: inactive; Shiga toxin inh: inactive; Lassa entry inh: inactive
